Source: PubChem BioAssay
DNMT1 block: human DNMT1 methyltransferase inhibitors, primary screen, biochemical, molecular beacon, fluorescence, HinP1I cleavage, uHTS; DNA (cytosine-5)-methyltransferase 1 (Homo sapiens), P26358; inhibition (reported as % activation of signal), % at 10 µM; 360,000 tested, 0.83% active; AID 588458, 2011; in the data active means inhibition above about 50%
MBD2 DNA inh: inhibitors of MBD2 binding to methylated DNA, primary screen, biochemical, TR-FRET, DNA-binding domain, human; inhibition, % at 4.4 µM; Methyl-CpG-binding domain protein 2 (Homo sapiens), Q9UBB5; 370,000 tested, 0.31% active; MBD2 binding to methylated oligonucleotide; in the data active means inhibition above about 13%
PG9 binder: binders of HIV-1 gp120 antibody PG9, primary screen, biochemical, TR-FRET | 360,000 tested, 0.43% active | inhibition, % at 6.7 µM | TR-FRET gp120-PG9 antibody binding | AID 624416, 2012; in the data active means inhibition above about 8.5%
UHRF1 binding: UHRF1 methylated DNA binding inhibitors, primary screen, counter-screen for MBD2 inhibitor project, biochemical, TR-FRET, human UHRF1, single concentration | E3 ubiquitin-protein ligase UHRF1 (Homo sapiens), Q96T88 | UHRF1 binding to methylated oligo | inhibition, % at 4.4 µM | 370,000 tested, 0.75% active | AID 687016, 2013; in the data active means inhibition above about 21%;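 further: UHRF1 SRA domain binding a hemimethylated CpG hairpin DNA probe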
Target sequence (Q96T88 whole entry, looked up, the tested form may be a part): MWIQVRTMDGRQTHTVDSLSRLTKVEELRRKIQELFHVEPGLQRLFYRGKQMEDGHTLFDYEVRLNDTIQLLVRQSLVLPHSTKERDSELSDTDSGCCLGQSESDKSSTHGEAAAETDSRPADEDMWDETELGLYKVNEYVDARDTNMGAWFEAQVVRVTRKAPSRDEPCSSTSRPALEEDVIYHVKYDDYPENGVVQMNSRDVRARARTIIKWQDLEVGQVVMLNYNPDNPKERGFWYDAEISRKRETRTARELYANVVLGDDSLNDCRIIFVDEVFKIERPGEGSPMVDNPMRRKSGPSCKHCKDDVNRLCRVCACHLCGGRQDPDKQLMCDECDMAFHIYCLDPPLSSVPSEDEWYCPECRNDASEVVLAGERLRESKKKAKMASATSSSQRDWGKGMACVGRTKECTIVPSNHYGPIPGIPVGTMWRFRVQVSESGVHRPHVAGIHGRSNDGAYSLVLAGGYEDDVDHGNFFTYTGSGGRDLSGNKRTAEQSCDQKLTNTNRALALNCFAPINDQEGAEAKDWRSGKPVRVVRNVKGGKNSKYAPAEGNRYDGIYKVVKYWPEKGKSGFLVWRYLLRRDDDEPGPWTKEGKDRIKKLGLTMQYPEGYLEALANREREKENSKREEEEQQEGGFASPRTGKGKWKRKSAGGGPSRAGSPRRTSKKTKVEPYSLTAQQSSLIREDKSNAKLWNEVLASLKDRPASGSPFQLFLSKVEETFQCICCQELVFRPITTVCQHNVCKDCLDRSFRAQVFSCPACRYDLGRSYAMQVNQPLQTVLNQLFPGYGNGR
rCAG RNA binder: binders of r(CAG) RNA repeats, primary screen, biochemical, fluorescence. r(CAG) RNA repeat, TO-PRO-1 dye displacement fluorescence. 370,000 tested, 1.3% active. inhibition, % at 3 µM;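 active means inhibition above the plate cutoff, the mean of all test compounds on that plate plus 3 SD, cut at about 35% in these data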;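 further: higher means more dye released from RNA so lower well fluorescence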
LEDGF integ inh: blockers of LEDGF/p75-dependent integrase strand transfer – biochemical, TR-FRET, high throughput, primary screen; AID 743269, 2014; inhibition, % at 3.7 µM; HIV-1 integrase (with human LEDGF/p75); TR-FRET IN-LEDGF/p75 DNA integration, Eu/Cy5; 370,000 tested, 0.64% active;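 active means inhibition above the screen-wide mean plus 3 SD, cut at about 13% in these data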;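 further: signal is the Cy5 over europium emission ratio at 671 and 618 nm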
DNMT1 inh conf: DNMT1 methyltransferase inhibitor retest, confirmation, biochemical, molecular beacon, fluorescence, single concentration; shares compounds with DNMT1 block; DNMT1 molecular beacon HinP1I cleavage; inhibition, % at 10 µM; 2,300 tested, 8% active; AID 602385, 2012;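 active means average inhibition of at least 30% in the single-concentration confirmation test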
DNMT1 interf: counter-screen for DNMT1 inhibitors: spectral interference | DNMT1 molecular beacon spectral interference counterscreen, fluorescence 485/520 | 2,300 tested, 1% active | shares compounds with DNMT1 block | activation (fluorescence interference), % at 10 µM;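 active means activation of at least 30% at 10 µM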;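 further: DNMT1 catalytic domain with a HinP1I cleavage step and a FAM/dabcyl DNA beacon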
Each line names hits and unclear results; the compound was inactive in the other large screens (follow-up assays come after a bar, where shown). Hits are enriched below; roughly 3.5% of the tested compounds scored in any of these assays.

COc1cc(/C=C/C(=O)N(Cc2ccccc2)c2ccccn2)cc(OC)c1OC	DNMT1 block 53 | DNMT1 inh conf inactive | DNMT1 interf inactive
Cc1ccc(NC(=O)c2ccc3nc(N4CCOCC4)sc3c2)c(Cl)c1	DNMT1 block 52.5 | DNMT1 inh conf inactive | DNMT1 interf inactive
Cc1cccc(C)c1-n1nnnc1C(c1cc2ccccc2o1)N1CCN(C/C=C/c2ccccc2)CC1 (stereo unspecified)	DNMT1 block 63 | DNMT1 inh conf inactive | DNMT1 interf inactive
Cc1[nH]c2ccccc2c1CCN(Cc1cccs1)C(=O)Nc1cccc2c1OCO2	none (no result: DNMT1 block, PG9 binder)
COc1ccc(NC(=O)CSc2nc3ccccc3c(=O)[nH]2)cc1S(N)(=O)=O	none
Cc1cc(N2C(=O)C(O)=C(C(=O)c3cc4ccccc4o3)C2c2ccc(OC(C)C)cc2)no1 (stereo unspecified)	none
CCCn1nc(C(=O)Nc2nc3ccccc3[nH]2)c2ccccc2c1=O	none
CCN(C(=O)c1cc2c(=O)[nH]c3ccc(C)cc3c2s1)c1ccccc1F	DNMT1 block 63 | DNMT1 inh conf inactive | DNMT1 interf inactive
Cc1cc(C)n2cc(CSCc3ccco3)nc2n1	none
CCOC(=O)/C=c1\s/c(=C\c2ccc3cc(OC)ccc3c2)c(=O)n1CC(=O)NCC1CCCO1 (stereo unspecified)	DNMT1 block 58 | DNMT1 inh conf inactive | DNMT1 interf inactive
Oc1ccc(N=Cc2ccc(-c3cccs3)s2)cc1	DNMT1 block 76.8, LEDGF integ inh 46.6 | DNMT1 inh conf inactive | DNMT1 interf inactive
O=C(NCc1cccnc1)C(=O)NCC1CCCO1 (stereo unspecified)	none
N#Cc1cccc(C2CC(OCCF)=CC(=O)O2)c1 (stereo unspecified)	none (no result: DNMT1 block)
CCN(CC)S(=O)(=O)c1cc(C(=O)O)ccc1Cl	none
CCn1c(=NC(=O)c2cccc(N3C(=O)CCC3=O)c2)sc2c(OC)ccc(OC)c21	none
COC(=O)c1ccccc1-c1ccc(C(c2c(C)[nH][nH]c2=O)c2c(C)[nH][nH]c2=O)o1	none
O=C(Nc1ccc(-c2nc3ccccc3s2)c(O)c1)C1=COCCO1	DNMT1 block 69.8 | DNMT1 inh conf inactive | DNMT1 interf inactive
O=C(O)CCc1ccc(-c2ccc(Br)cc2)n1Cc1ccco1	DNMT1 block 73 | DNMT1 inh conf inactive | DNMT1 interf inactive
COC(=O)c1ccc(S(=O)(=O)N2CCC(NC(=O)CCc3ccccc3)CC2)cc1	none (no result: DNMT1 block, PG9 binder)
CC(=O)c1ccc(C(=O)Nc2sc3c(c2C(N)=O)CCN(Cc2ccccc2)C3)cc1	DNMT1 block 84.3 | DNMT1 inh conf inactive | DNMT1 interf inactive
O=C(CSc1nc2ccccc2s1)NCc1cc([N+](=O)[O-])ccc1O	none
CCCCNC(=O)C1c2ccccc2OCC(=O)N1Cc1ccco1 (stereo unspecified)	none (no result: DNMT1 block)
COc1ccc(/C=N/Nc2ncnc(Cl)c2N)cc1OC	none
COc1ccc(S(=O)(=O)Nc2cc3c4c(c2)CC(=O)N4CCC3)cc1	none
Cc1cccc(CC(=O)NCCN2CCOCC2)c1	none
NC(=O)C1CCN(c2nc(-c3ccc(OCc4ccccc4)cc3)cs2)CC1	none (no result: DNMT1 block, PG9 binder, rCAG RNA binder)
O=C(NC1CCCCC1)C(c1ccc(F)cc1)N(CCc1ccccc1)C(=O)CN1C(=O)c2ccccc2S1(=O)=O (stereo unspecified)	DNMT1 block 59 | DNMT1 inh conf inactive | DNMT1 interf inactive
Cc1cc2c(=O)cc(-c3ccccc3)oc2c(C(=O)O)c1C	none
COCCNC(=O)CSc1ccccc1C(=O)NC1CCCc2ccccc21 (stereo unspecified)	none
CCCCNC(=O)C1(C)CCN1C(=O)c1cccnc1Oc1ccccc1 (stereo unspecified)	none
O=C(COC(=O)CCC(=O)c1ccccc1)Nc1nnc(-c2ccccc2)o1	none
O=C1CC2(CCN(C(=O)c3ccccc3F)CC2)Oc2ccccc21	none
c1coc(-c2nnc3n2N=C(c2ccc4ccccc4c2)CS3)c1	none (no result: DNMT1 block, PG9 binder)
COCCn1c(SCC(=O)Nc2ccc(F)cc2)nc2ccccc2c1=O	DNMT1 block 83 | DNMT1 inh conf inactive | DNMT1 interf inactive
CN(C)C(=O)C(OC(=O)c1ccc2c(c1)CCCC2)c1ccccc1 (stereo unspecified)	none
CC(=O)N1N=C2/C(=C/c3ccccc3)CCCC2C1c1ccccc1 (stereo unspecified)	none
Cc1nc(NCc2cccnc2)c2c3c(sc2n1)CCCC3	DNMT1 block 51 | DNMT1 inh conf inactive | DNMT1 interf inactive
Cc1ccc(C(=O)OCC(=O)NCc2ccco2)s1	DNMT1 block 58 | DNMT1 inh conf inactive | DNMT1 interf inactive
c1ccc(-c2cc(-c3nnc4n3N=C(c3ccc5ccccc5c3)CS4)[nH]n2)cc1	DNMT1 block 55 | DNMT1 inh conf inactive | DNMT1 interf inactive
CC(=O)OCCc1c2ccccc2c(CCCN(C)C)c2ccccc12	DNMT1 block 51 | DNMT1 inh conf inactive | DNMT1 interf inactive
Cc1nnc2sc(-c3ccc(NC(=O)c4ccc(-c5ccc(Cl)cc5Cl)o4)cc3)nn12	DNMT1 block 64.9 | DNMT1 inh conf inactive | DNMT1 interf inactive
O=C(Cn1c2ccccc2c(=O)c2ccccc21)N/N=C/c1cc([N+](=O)[O-])ccc1N1CCCCCC1	DNMT1 block 72.0 | DNMT1 inh conf inactive | DNMT1 interf inactive
O=c1[nH]c(C2CCN(S(=O)(=O)/C=C/c3ccccc3)CC2)nc2c1nnn2Cc1ccc(F)cc1	none
O=C(C[C@@H]1C/C=C\C[C@@H](Cc2ccc(F)cc2)C(=O)OC[C@@H](Cc2ccccc2)NC1=O)N[C@H](CO)Cc1ccccc1	DNMT1 block 68 | DNMT1 inh conf inactive | DNMT1 interf inactive
